Bioassay records deposited in PubChem BioAssay by National Center for Advancing Translational Sciences (NCATS).
Rows were chosen to be rich in hits. Some 6.2% of all compounds tested hit in one or more screens of this group.
Lassa entry inh – blocks Lassa virus binding to or entry into cells; Lassa virus pseudotype entry inhibition, cell reporter; Potency, µM (highest dose often 37.9 µM), inactives show at the top dose activity change, negative = inhibition, most hits filed as inhibitors; actives 1.2% (n = 300,000); calls by dose curve; tested in HEK293 cells; note: potency is the fitted concentration of half-maximal effect; nearly all actives have a fitted effect of over 50% in size
Marburg entry inh – Marburg virus entry inhibition | Potency, µM (series often up to 37.8 µM), inactives show at the top dose activity change, negative = inhibition, usual class: inhibitors | AID 540276 | actives 1.8% (n = 300,000) | Marburg virus pseudotyped entry inhibition, cell reporter; calls by dose curve; tested in HEK293 cells; note: potency is the fitted concentration of half-maximal effect
FMDV antiviral – antivirals against foot and mouth disease virus; FMDV antiviral cell-based qHTS; Potency, µM (series often up to 57.9 µM), for inactives: top-dose activity change, negative = inhibition, hits mostly inhibitors; actives 1.2% (n = 410,000); AID 1159524; calls by dose curve; tested in HEK293T cells; note: read-out not given here; potency is the fitted concentration of half-maximal effect; nearly all actives have a fitted effect of over 45% in size
HCMV antiviral – inhibitors of human cytomegalovirus; HFF cells, HCMV-luciferase reporter, 72 h; active compounds read low; AID 1259415; actives 4.5% (n = 410,000); activity change, negative = inhibition, % at 57.5 µM; in the data active = activity change below about -60%; inconclusive = no clear call, values can overlap the other calls; inactive = above about -39%
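Steps: HFFs plated, 16 h 37C; compounds added; HCMV-luciferase added to MOI 1 PFU/cell; 72 h 37C; OneGlo reagent, 5 min room temperature; luminescence read, normalized to controls.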
Numbers without * were called inactive; ? = inconclusive; · = no result given; + = active, no number; ! = a repeat was not active; [ ] = another dose, or the depositor's remark. % is set by controls: 0 for no effect and ±100 for the full control effect.

SMILES	Lassa entry inh	Marburg entry inh	FMDV antiviral	HCMV antiviral
COc1ccc(N(CC(=O)N/N=C/c2ccc(-c3ccc([N+](=O)[O-])cc3)o2)S(=O)(=O)c2ccc(C)cc2)cc1Cl	-1%	4%	-8%	-33
CCCCC(O)(CCCC)C(=O)N/N=C(\C)c1ccc(Cl)cc1	-44%[46.1 µM]	11µM*	-23%	-8
Cc1ccccc1NC(=O)COc1ccc2c(c1)OC(C)(C)CC2=O	·	·	35%	-24
COc1ccc(NC(=O)C2CCCN(CCCc3ccccc3)C2)cc1OCC(C)C (stereo unspecified)	·	·	-9%	-91*
Clc1cc2c(nn1)Nc1ccccc1S2	·	·	22%	48
Cc1cccc(C)c1-n1nnnc1C(c1cc2ccccc2o1)N1CCC(n2c(=O)[nH]c3ccccc32)CC1 (stereo unspecified)	·	·	10µM*	-67*
Cc1cc(C)n(Cc2ccc(C(=O)N/N=C/c3ccc(-c4ccc([N+](=O)[O-])cc4)o3)o2)n1	-12%	?	-24%	-64*
COC(=O)c1[nH]c2ccc(C)cc2c1NC(=O)CN1CCN(Cc2ccccc2)CC1	?	-20%	?	-10
CN(C)NC(=S)NC(=O)C12CC3CC(CC(C3)C1)C2	-1%	?	-13%	28
Cc1cccc(Nc2nc(N)nc(CN3CCC(C(N)=O)CC3)n2)c1C	6%	11%	-6%	31
COc1ccc(/C=C/C(=O)Nc2ccccc2C(=O)O)cc1OC	1.3µM*	1.5µM*	-3%	-81*
CCOC(=O)Cc1nnc2c(Nc3ccc(Cl)cc3)nc3nonc3n12	?	?	?	-74*
CC1CCCCN1C(=O)Cn1cc(C=C2C(=O)N(C)C(=O)N(C)C2=O)c2ccccc21 (stereo unspecified)	-4%	-14%	-28%	-63*
c1ccc(C2c3[nH]c4ccccc4c3CCN2Cc2cccn2-c2ccccn2)nc1 (stereo unspecified)	·	·	-24%	10
COc1ccc(NS(=O)(=O)c2cccc(NC(=O)c3ccc(Cl)nc3)c2)cc1	5µM*	?	32µM*	-89*
CC(=O)Nc1ccc(S(=O)(=O)Oc2ccccc2N2C(=O)C3C4CCC(C4)C3C2=O)cc1 (stereo unspecified)	2.8µM*	10µM*	-23%	-34
CC(C)N1CC(C(=O)Nc2ccccc2)CC1=O (stereo unspecified)	2%	11%	0%	-11
O=C(O)c1ccc(NC(=O)c2cccc(NC(=O)c3cccs3)c2)cc1	2%	1%	0%	·
CCN(CC)c1ccc(CNc2nc3ccccc3n2CCN2CCCCC2)cc1	?	?	0%	-99*
C/C(=N\Nc1nc(C)cc(-c2ccccc2)n1)c1ccccc1	?	?	14%	?
COc1ccc(CCNC(=O)Cn2cccc2C(=O)c2ccccc2)c(OC)c1	·	·	4%	-96*
O=C(CSc1nc(-c2ccc(F)cc2)[nH]c1-c1ccc(F)cc1)Nc1ccc2c(c1)OCCO2	?	?	?	-75*
O=C1C(=O)c2ccccc2C([O-])=C1[n+]1ccccc1	·	·	22µM*	-36
c1ccc(C2=NNC(=NCc3ccc4c(c3)OCO4)SC2)cc1	-3%	5%	15%	-32
COc1ccc(C(=O)NCC(=O)NCc2ccc3c(c2)OCO3)cc1[N+](=O)[O-]	·	·	0%	-13
SMILES	Lassa entry inh	Marburg entry inh	FMDV antiviral	HCMV antiviral
COc1ccc(C(=O)Nc2ccc(S(=O)(=O)N(Cc3ccccc3)c3ccccc3)cc2)cc1	-27%[46.1 µM]	?	?	?
NC(=O)CC[C@H](NC(=O)c1ccc(F)cc1)C(=O)N1CCN(Cc2ccc3c(c2)OCO3)CC1	-12%	9%	-19%	-70*
O=C(NCCc1ccccc1Cl)c1ccc2c(c1)nc1n2CCCCC1	?	·	25µM*	-81*
COc1ccc2[nH]c(C)c(C(=O)CN3CCc4cc(OC)c(OC)cc4C3)c2c1	12%	0%	-23%	1
O=C(CCc1nnc2ccc(NCc3ccc(F)cc3)nn12)N1CCC2(CC1)OCCO2	·	·	27%	39
O=C(Nc1ccnn1C1CCN(C2CCCCC2)CC1)c1ccccc1	·	·	-27%	0
Cc1cccc(C)c1Nc1oc(-c2ccccc2)nc1-c1ccccc1F	-10%[14.3 µM]	?	·	·
CSc1ccccc1NC(=O)c1cc(-c2cccnc2)nc2ccc(Br)cc12	?	?	-18%	-73*
Cc1cc(C(=O)N/N=C/c2ccc(-c3ccc([N+](=O)[O-])cc3C)o2)n[nH]1	-25%[46.1 µM]	0%[46.1 µM]	-24%	-15
CCn1c(C)c(C(C)=O)c(N2CCN(c3ccccc3)CC2)nc1=S	2%	-5%	-8%	54
Clc1ccccc1-c1nc(N2CCNCC2)c2ccccc2n1	·	·	12%	·
COC(=O)c1cccc(NS(=O)(=O)c2cccs2)c1C	3%	-8%	20%	55
COc1ccc(-n2cc(-c3ccc(OC(F)F)cc3)[n+]3c2CCCCC3)cc1	·	·	?	-85*
CCCC(=O)Nc1ccc(C(=O)N/N=C/c2ccc([N+](=O)[O-])o2)cc1	?	12µM*	?	-95*
CCOc1cc(N2CCOCC2)c(OCC)cc1NC(=O)c1cccc(S(=O)(=O)N2CC(C)OC(C)C2)c1 (stereo unspecified)	·	·	-9%	-34
Nc1nonc1-n1nnc(C(=O)N/N=C/c2cccc(Cl)c2)c1-c1ccc2c(c1)OCO2	7%[46.1 µM]	1%[46.1 µM]	-15%	+
Cc1cccc(CNC(=O)CCn2c(=O)c3cccn3c3ccc(F)cc32)c1	5%[46.1 µM]	·	-10%	-85*
O=C(Nc1cccc(Cl)c1)c1ccccc1	·	·	50%	81
O=C(NC(=S)Nc1ccc(CN2CCOCC2)cc1)c1ccc([N+](=O)[O-])cc1	·	·	?	32
CC(=O)N1C(c2ccccc2)CC(=O)OC1c1ccc2c(c1)OCO2 (stereo unspecified)	5%	-13%	3%	29
Cc1ccc(NCc2ccc(O)c3ncccc23)cc1	?	?	-5%	-23
COc1ccc(-c2c(C)nn(-c3ccccc3)c2N)cc1	?	4%	80%	64
COc1ccc(NC(=O)c2cc(-c3cccc(OC)c3)on2)cc1	?	23%[46.1 µM]	-9%	40
COCCNc1c2c(nc3c(-c4ccccc4)c(C)nn13)CCCC2	-1%	?	?	-33
COc1ccccc1NC1=C(NC(C)=O)C(=O)c2ccccc2C1=O	·	·	6%	-66*
Cc1cccc(C(=O)NC(NCCc2ccccc2)C(Cl)(Cl)Cl)c1 (stereo unspecified)	?	?	?	-71*
Cc1c(C)n(C)c2ccc(C(=O)NCCCN3CCCCC3C)cc12 (stereo unspecified)	2%[46.1 µM]	·	-2%	+!
NC(=O)c1ccccc1NC(=O)CCCCCn1nnc2ccccc2c1=O	·	·	0%	-35
COc1cccc(C=NNC(=O)c2ccncc2)c1O	?	?	21%	6
CS(=O)(=O)c1ccc2nc(NC(=O)c3cccs3)sc2c1	?	2.2µM*	-73%	76
